Assay [1] addresses CCAAT/enhancer-binding protein beta (Homo sapiens) (UniProt P17676). As to the kind of experiment: ATG_C_EBP_CIS: Attagene CIS-FACTORIAL HepG2 Assay for human CCAAT/Enhancer Binding Protein (C/EBP) beta (AID 2282927). The note with it: HepG2 Attagene cis-factorial transcription factor reporter; actives raise or lower the signal. The essentials: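 Transiently transfected HepG2 (MRTU library, endogenous TF-driven promoters); 24 h dosing; total RNA → oligo(dT) RT → PCR → 6-FAM primer extension → HpaI digest → CE; fit bidirectionally vs DMSO.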

Assay [2] in a line: ATG_CMV_CIS: Attagene CIS-FACTORIAL HepG2 Assay for human CMV (Internal Marker) (AID 2282928).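 Note: endpoint acts as a background internal control marker rather than a target.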 The note with it: HepG2 CMV promoter reporter, transcription factor profiling; actives raise or lower the signal. In short, it runs like this: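 Fluorescence intensity of RT-PCR-derived reporter fragments, resolved by capillary electrophoresis, gives the signal. HepG2 liver cells bearing transfected cis-element reporters were treated 24 h; activity in either direction was fit relative to DMSO-treated controls.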

Assay [3] in a line: ATG_DR4_LXR_CIS: Attagene CIS-FACTORIAL HepG2 Assay for human Liver X Receptor (LXR), DR4 submotif (AID 2282929). The note with it: HepG2 Attagene DR4 cis-reporter, mRNA transcription; actives raise or lower the signal. The essentials: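 HepG2, transient MRTU transfection, cis-element (DR4) promoter; 24 h compound exposure; total RNA → oligo(dT) RT → PCR → 6-FAM primer extension → HpaI cut → CE. Gain/loss vs DMSO, bidirectional fit.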

For assay [4], the target named is Aryl hydrocarbon receptor (Homo sapiens) (UniProt P35869). As to the kind of experiment: ATG_Ahr_CIS: Attagene CIS-FACTORIAL HepG2 Assay for human Aryl Hydrocarbon Receptor (Ahr) (AID 2282930). The settings on record: HepG2 AhR cis-factorial reporter transcription; actives raise or lower the signal. In short, it runs like this:
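Read-out: reporter mRNA quantified by RT-PCR with fluorescent primer extension and capillary electrophoresis. Human HepG2 liver cells carried transfected cis-promoter reporter units and were exposed to chemical for 24 h; gain or loss fitted relative to DMSO.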

Assay [5] is described as follows: ATG_AP_1_CIS: Attagene CIS-FACTORIAL HepG2 Assay for human Activator Protein 1 (AP-1) (AID 2282931). The settings on record: HepG2 Attagene cis-factorial AP-1 reporter mRNA; actives raise or lower the signal. The essentials: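 Transient MRTU transfection of HepG2 → 24 h chemical treatment → RNA isolation, RT-PCR, 6-FAM labelling, HpaI digest → capillary electrophoresis. Fit: bidirectional, DMSO negative control.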

The nature of assay [6]: ATG_AP_2_CIS: Attagene CIS-FACTORIAL HepG2 Assay for human Activator Protein 2 (AP-2) (AID 2282932). The note with it: HepG2 AP-2 cis-reporter, Attagene transcription factor profiling; actives raise or lower the signal. The essentials: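 Read-out: fluorescent reporter mRNA via RT-PCR and capillary electrophoresis, 24 h post-dose in transiently transfected HepG2. Endogenous factors drive cis-promoter reporters; gain or loss of signal fitted bidirectionally against DMSO.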

The nature of assay [7]: ATG_BRE_CIS: Attagene CIS-FACTORIAL HepG2 Assay for human Bone Morphogenetic Protein (BMP) Response Element (BRE) (AID 2282933). The settings on record: HepG2 BMP response element reporter, Attagene transcription factor profiling; actives raise or lower the signal. In short, it runs like this:
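Endogenous transcription factor activity read in transiently transfected HepG2 cells after 24 h chemical exposure. Bidirectional curve fitting against DMSO; readout is reporter transcript level by RT-PCR with capillary electrophoresis of labelled products.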

The target of assay [8] is Transcription factor E2F1 (Homo sapiens) (UniProt Q01094). Nature of the assay: ATG_E2F_CIS: Attagene CIS-FACTORIAL HepG2 Assay for human E2F Transcription Factor 1 (AID 2282935). The settings on record: HepG2 Attagene cis-reporter, E2F reporter RNA transcripts; actives raise or lower the signal. In short, it runs like this:
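Transient MRTU transfection of HepG2; 24 h compound exposure; RNA → oligo(dT) RT → PCR → FAM label → HpaI cut → CE fluorescence. Gain/loss of signal fit against DMSO.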

A short description of assay [9]: ATG_E_Box_CIS: Attagene CIS-FACTORIAL HepG2 Assay for human Enhancer Box (E-box) (AID 2282936). The note with it: HepG2 E-box cis-reporter transcription, actives raise or lower the signal. In short, it runs like this:
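Transiently transfected HepG2, endogenous TF-driven reporters, 24 h dosing. Readout: RT-PCR plus capillary electrophoresis of fluorescent reporter fragments. Gain or loss of signal fitted bidirectionally against DMSO baseline.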

A short description of assay [10]: ATG_M_61_CIS: Attagene CIS-FACTORIAL HepG2 Assay for M61 Transcription Factor (Internal Marker) (AID 2282937). The note with it: HepG2 Attagene CIS-FACTORIAL M61 internal marker reporter; actives raise or lower the signal. In short, it runs like this: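 Human liver HepG2, transient MRTU transfection (cis promoter elements), 24 h compound. Total RNA → oligo(dT) RT → PCR → FAM label → HpaI → CE. Internal background marker; bidirectional fitting, DMSO = baseline.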

A short description of assay [11]: ATG_EGR_CIS: Attagene CIS-FACTORIAL HepG2 Assay for human Early Growth Response 1 (EGR1) (AID 2282938). The note with it: HepG2 Attagene CIS-FACTORIAL EGR reporter mRNA; actives raise or lower the signal. The essentials: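 Transient transfection of human HepG2 with multiple cis-regulated reporter units, chemical exposure 24 h, total RNA isolated. Reverse transcription, PCR, fluorescent labelling and capillary electrophoresis quantify reporter transcripts; activity fitted bidirectionally against DMSO.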

A short description of assay [12]: ATG_M_19_CIS: Attagene CIS-FACTORIAL HepG2 Assay for M19 Transcription Factor (Internal Marker) (AID 2282939). The settings on record: HepG2 Attagene CIS-FACTORIAL M19 internal marker reporter; actives raise or lower the signal. The essentials:
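Internal marker readout, fitted in both directions against DMSO, from HepG2 cells carrying transfected cis-element reporter constructs; RT-PCR and capillary electrophoresis of reporter mRNA after 24 h exposure.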

Assay [13] in a line: ATG_ERE_CIS: Attagene CIS-FACTORIAL HepG2 Assay for Estrogen Response Element (ERE) (AID 2282940). The settings on record: HepG2 ERE cis-reporter, Attagene RNA transcript; actives raise or lower the signal. The essentials: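 After 24 h compound treatment, RNA from transfected HepG2 cells was reverse-transcribed, reporter cDNA PCR-amplified, FAM-labelled, HpaI-cut and resolved by capillary electrophoresis. ERE-driven cis reporter transcripts reflect endogenous factors; gain or loss scored against DMSO.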

Assay [14] can be described thus: ATG_Ets_CIS: Attagene CIS-FACTORIAL HepG2 Assay for human Erythroblast Transformation Specific (ETS) (AID 2282941). The note with it: HepG2 ETS cis-reporter transcription, actives raise or lower the signal. In short, it runs like this: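 Multiplexed reporter transcript profiling: HepG2, 24 h treatment, total RNA to cDNA, PCR, 6-FAM labelling, HpaI cut, capillary electrophoresis. Gain- or loss-of-signal fitted against DMSO.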

The target in assay [15] is Hepatocyte nuclear factor 3-beta (Homo sapiens) (UniProt Q9Y261). As to the kind of experiment: ATG_FoxA2_CIS: Attagene CIS-FACTORIAL HepG2 Assay for human Forkhead box A2 (FOXA2) (AID 2282942). The note with it: HepG2 cis-reporter transcription factor activity, 24 h; actives raise or lower the signal. In short, it runs like this:
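Transient MRTU transfection of HepG2 liver cells; 24 h treatment; total RNA → oligo(dT) RT → PCR → FAM primer extension → HpaI cut → CE. Bidirectional fit vs DMSO.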

The nature of assay [16]: ATG_FoxO_CIS: Attagene CIS-FACTORIAL HepG2 Assay for human Forkhead box O (FoxO) (AID 2282943). The settings on record: HepG2 Attagene cis-reporter, FoxO element, mRNA; actives raise or lower the signal. In short, it runs like this:
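Read-out: fluorescence of 6-FAM-labelled reporter cDNA fragments resolved by capillary electrophoresis. Transiently transfected HepG2 cells were dosed for 24 h; activity fitted in both directions relative to DMSO controls.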

A short description of assay [17]: ATG_GATA_CIS: Attagene CIS-FACTORIAL HepG2 Assay for human GATA Binding Protein (AID 2282944). The settings on record: HepG2 GATA cis-element reporter, Attagene multiplex mRNA; actives raise or lower the signal. The essentials: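 Reporter transcripts from a GATA cis-regulated unit, among multiplexed reporters in transfected HepG2 cells, were measured by RT-PCR with capillary electrophoresis after 24 h dosing. Induction or loss scored relative to DMSO.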

Assay [18] can be described thus: ATG_GLI_CIS: Attagene CIS-FACTORIAL HepG2 Assay for human Zinc Finger Protein GLI1 (AID 2282945). The note with it: HepG2, Attagene cis-factorial reporter mRNA, GLI element; actives raise or lower the signal. In short, it runs like this: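 Transiently transfected HepG2 cells report endogenous transcription factor activity via cis-element-driven reporter units. After 24 h compound exposure, reporter mRNA was measured by RT-PCR with capillary electrophoresis; bidirectional fitting against DMSO baseline.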

The target of assay [19] is Retinoic acid receptor alpha (Homo sapiens) (UniProt P10276). As to the kind of experiment: ATG_DR5_RAR_CIS: Attagene CIS-FACTORIAL HepG2 Assay for human Retinoic Acid Receptor Alpha (RARE), DR5 submotif (AID 2282934). The note with it: HepG2 Attagene cis-factorial RARE DR5 reporter, mRNA; actives raise or lower the signal. In short, it runs like this:
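Read-out: DR5-driven reporter transcript measured by RT-PCR, 6-FAM primer extension, HpaI digest and capillary electrophoresis. Human HepG2 liver cells carry transiently transfected cis-element reporter constructs; dosing lasts 24 h. Gain or loss of signal fitted against DMSO baseline.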

Assay [20] concerns the target Bile acid receptor (Homo sapiens) (UniProt Q96RI1). Nature of the assay: ATG_IR1_CIS: Attagene CIS-FACTORIAL HepG2 Assay for human Nuclear Receptor Subfamily 1 Group H Member 4 (NR1H4), IR1 submotif (AID 2282946). The note with it: IR1 reporter transcription, actives raise or lower the signal. The essentials: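 Fluorescence of capillary-separated, HpaI-digested RT-PCR reporter products gave IR1-element mRNA induction in HepG2 cells 24 h after dosing. Endogenous transcription factors drove the cis-regulated reporters; activity was fitted bidirectionally against DMSO.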

Drawing on PubChem BioAssay (EPA / NIEHS), this text covers outcome and AC50 for six molecules.

Structures are written as SMILES. The source holds several records for some structures; these can differ, active in one and inactive in another. Activity calls are given as the source filed them. Rule for the calls: active = hit-call score of the fitted dose curve at least 0.9, where 1 is the maximum; inactive = score below 0.9.

Chain of Hepatocyte nuclear factor 3-beta (Homo sapiens) (Q9Y261 whole entry, looked up): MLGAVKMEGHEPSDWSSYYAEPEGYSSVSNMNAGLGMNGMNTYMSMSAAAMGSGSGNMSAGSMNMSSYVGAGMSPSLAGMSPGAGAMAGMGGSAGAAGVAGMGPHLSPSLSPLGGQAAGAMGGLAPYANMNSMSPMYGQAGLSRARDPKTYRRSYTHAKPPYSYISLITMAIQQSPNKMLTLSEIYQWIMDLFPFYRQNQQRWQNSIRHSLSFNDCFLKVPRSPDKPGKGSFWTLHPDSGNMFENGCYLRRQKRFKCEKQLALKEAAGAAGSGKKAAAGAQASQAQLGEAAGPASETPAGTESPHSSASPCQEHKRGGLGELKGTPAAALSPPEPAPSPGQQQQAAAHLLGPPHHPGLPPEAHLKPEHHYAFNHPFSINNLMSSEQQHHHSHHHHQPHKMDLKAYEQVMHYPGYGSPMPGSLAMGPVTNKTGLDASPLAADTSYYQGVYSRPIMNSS
Chain of Aryl hydrocarbon receptor (Homo sapiens) (P35869 whole entry, looked up): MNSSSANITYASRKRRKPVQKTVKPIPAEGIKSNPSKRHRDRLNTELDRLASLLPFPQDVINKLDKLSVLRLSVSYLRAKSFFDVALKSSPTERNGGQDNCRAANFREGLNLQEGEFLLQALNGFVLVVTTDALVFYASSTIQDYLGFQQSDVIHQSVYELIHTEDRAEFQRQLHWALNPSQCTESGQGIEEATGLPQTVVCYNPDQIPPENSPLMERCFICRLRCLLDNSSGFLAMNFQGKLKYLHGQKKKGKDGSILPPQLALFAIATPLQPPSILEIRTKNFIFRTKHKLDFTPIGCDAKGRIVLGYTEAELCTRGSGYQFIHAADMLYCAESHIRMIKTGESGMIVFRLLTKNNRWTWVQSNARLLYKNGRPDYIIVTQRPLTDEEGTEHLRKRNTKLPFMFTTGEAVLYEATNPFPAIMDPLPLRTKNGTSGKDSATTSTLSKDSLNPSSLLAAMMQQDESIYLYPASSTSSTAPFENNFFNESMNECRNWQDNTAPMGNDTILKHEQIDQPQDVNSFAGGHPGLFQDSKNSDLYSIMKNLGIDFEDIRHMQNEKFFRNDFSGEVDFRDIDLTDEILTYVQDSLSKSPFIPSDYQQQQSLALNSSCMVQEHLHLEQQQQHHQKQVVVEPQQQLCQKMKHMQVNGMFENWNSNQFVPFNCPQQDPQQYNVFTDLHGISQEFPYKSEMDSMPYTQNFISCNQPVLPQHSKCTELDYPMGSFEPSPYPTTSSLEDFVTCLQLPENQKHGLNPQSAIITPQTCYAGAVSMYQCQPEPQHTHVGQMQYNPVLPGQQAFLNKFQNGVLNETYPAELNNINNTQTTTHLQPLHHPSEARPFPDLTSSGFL
Chain of Transcription factor E2F1 (Homo sapiens) (Q01094 whole entry, looked up): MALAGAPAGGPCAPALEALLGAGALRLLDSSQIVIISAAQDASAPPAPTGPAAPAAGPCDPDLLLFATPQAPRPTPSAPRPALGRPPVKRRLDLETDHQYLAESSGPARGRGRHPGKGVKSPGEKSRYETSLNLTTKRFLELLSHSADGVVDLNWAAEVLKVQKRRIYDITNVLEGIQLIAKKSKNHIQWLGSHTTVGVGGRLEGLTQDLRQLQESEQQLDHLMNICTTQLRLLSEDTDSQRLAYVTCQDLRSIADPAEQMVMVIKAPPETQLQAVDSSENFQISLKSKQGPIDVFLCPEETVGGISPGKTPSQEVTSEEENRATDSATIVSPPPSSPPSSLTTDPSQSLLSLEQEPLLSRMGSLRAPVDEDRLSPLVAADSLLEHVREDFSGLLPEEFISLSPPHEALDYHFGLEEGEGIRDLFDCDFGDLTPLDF
Chain of CCAAT/enhancer-binding protein beta (Homo sapiens) (P17676 whole entry, looked up): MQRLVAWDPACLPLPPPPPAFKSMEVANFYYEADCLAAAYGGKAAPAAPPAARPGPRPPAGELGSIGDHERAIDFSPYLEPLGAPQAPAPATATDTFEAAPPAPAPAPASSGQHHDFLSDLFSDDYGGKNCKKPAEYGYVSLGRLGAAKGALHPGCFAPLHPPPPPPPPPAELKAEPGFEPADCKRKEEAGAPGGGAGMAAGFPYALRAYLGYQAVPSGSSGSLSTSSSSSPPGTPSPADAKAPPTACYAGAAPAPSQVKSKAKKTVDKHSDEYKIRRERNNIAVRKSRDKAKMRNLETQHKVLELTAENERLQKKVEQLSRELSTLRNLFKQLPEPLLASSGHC
Chain of Retinoic acid receptor alpha (Homo sapiens) (P10276 whole entry, looked up): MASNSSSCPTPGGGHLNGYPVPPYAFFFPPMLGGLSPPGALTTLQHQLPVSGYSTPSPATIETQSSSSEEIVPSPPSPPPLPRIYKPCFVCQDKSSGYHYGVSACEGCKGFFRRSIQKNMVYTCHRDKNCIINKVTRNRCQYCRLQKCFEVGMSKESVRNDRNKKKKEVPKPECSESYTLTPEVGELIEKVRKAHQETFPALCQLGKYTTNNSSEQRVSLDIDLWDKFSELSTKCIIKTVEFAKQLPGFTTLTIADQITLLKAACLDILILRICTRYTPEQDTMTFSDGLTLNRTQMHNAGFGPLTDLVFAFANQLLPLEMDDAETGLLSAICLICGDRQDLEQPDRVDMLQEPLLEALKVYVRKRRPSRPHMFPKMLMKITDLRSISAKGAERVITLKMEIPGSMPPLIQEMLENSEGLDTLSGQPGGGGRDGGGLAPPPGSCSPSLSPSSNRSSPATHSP
Chain of Bile acid receptor (Homo sapiens) (Q96RI1 whole entry, looked up): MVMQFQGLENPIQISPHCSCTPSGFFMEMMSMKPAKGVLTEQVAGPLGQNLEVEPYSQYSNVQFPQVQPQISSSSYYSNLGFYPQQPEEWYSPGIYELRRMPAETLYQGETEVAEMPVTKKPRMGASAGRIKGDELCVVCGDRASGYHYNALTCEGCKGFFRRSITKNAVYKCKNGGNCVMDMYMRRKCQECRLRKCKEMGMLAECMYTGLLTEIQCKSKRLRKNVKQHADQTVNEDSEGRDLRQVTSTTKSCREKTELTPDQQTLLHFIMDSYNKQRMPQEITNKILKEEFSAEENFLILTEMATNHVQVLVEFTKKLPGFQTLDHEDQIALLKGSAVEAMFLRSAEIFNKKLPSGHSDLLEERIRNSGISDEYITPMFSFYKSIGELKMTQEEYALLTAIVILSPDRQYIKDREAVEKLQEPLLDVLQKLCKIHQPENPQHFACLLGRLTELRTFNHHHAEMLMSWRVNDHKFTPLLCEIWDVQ

By AC50 is commonly meant the midpoint of the concentration-response curve, whichever way the signal moves. Regarding `CCCCC(CC)CN1C(=O)C2C3C=CC(C3)C2C1=O` (centres undefined), the result in assay [1], in assay [2], in assay [4], in assay [6], in assay [8] and in assay [9] was inactive. The molecule was called inactive in assay [10], in [11], in [12], in [13], in [14] and in assay [15]. Further, the outcome in assay [16], in assay [17] and in [18] was inactive. Also, the AC50 in assay [3] was 85.4 µM (active); in [5], 69.6 µM (active); in assay [7] it was 45.3 µM (active).

On to `c1ccc2[nH]c(-c3cscn3)nc2c1`, for which the result in assay [1], in [2], in [3], in assay [5], in assay [7] and in assay [19] was inactive. The call in assay [8], in assay [9], in [10], in [11], in assay [12] and in assay [13] was inactive. Also, the outcome in assay [14], in [15], in assay [16], in assay [17], in assay [18] and in assay [20] was inactive. Further, the AC50 in assay [3] was 32.1 µM (active).

For the molecule `COC(=O)c1ccc(I)cc1S(=O)(=O)NC(=O)Nc1nc(C)nc(OC)n1`, the result in [1], in assay [2], in assay [3], in assay [4], in [5] and in assay [7] was inactive. Moreover, the call in assay [8], in assay [9], in assay [10], in assay [11], in assay [12] and in [14] was inactive. For the same molecule, the outcome in assay [15], in assay [16], in assay [17] and in assay [18] was inactive.

Take `CC1(C)C(C=C(Cl)Cl)C1C(=O)OCc1cccc(Oc2ccccc2)c1` (centres undefined): the outcome in [1], in assay [2], in [4], in [5], in assay [7] and in assay [8] was inactive. The outcome in [9], in [10], in assay [11], in assay [12], in assay [14] and in [15] was inactive. The call in assay [16], in assay [17] and in assay [18] was inactive. Further, the AC50 in assay [3] was 29.9 µM (active); in assay [13] it was 21.3 µM (active).

For the molecule `N[C@@H](Cc1cc(I)c(Oc2ccc(O)c(I)c2)c(I)c1)C(=O)O`, the result in assay [1], in [2], in assay [3], in assay [5], in assay [7] and in assay [8] was inactive. Also, the result in assay [9], in assay [10], in assay [11], in assay [12], in [14] and in [15] was inactive. Besides, the molecule was called inactive in [16], in [17] and in assay [18]. Further, the AC50 was 22.6 µM (active) in assay [5] and 1.32 µM (active) in [15].

In the case of `S=C([S-])NCCNC(=S)[S-].[Mn+2]`, the result in [1], in assay [2], in assay [3], in assay [4], in assay [5] and in [6] was inactive. Further, the molecule was classed as inactive in assay [7], in [8], in assay [9], in assay [10], in assay [11] and in assay [12]. The call in assay [14], in [15], in assay [16], in [17] and in [18] was inactive.
